# Source: PubChem BioAssay (Tox21)
# Inconclusive results are not listed. A call without a number means that no potency is given here. Calls of active or inactive are those of the source. Calls come from the whole dose curve; as a rule, active = well fitted cell-killing curve with a large enough effect in the repeat runs; inconclusive = weak or mixed curves, or effect the other way; inactive = flat fitted curve, though single readings scatter.
# Test: cAMP Responsive Elements (CRE) small molecule agonists, cell-based qHTS assay: qHTS cell viability counter screen (AID 2060914); note: nearly all actives have a fitted effect of over 50% in size
# Conditions: CRE-bla HEK293T viability, CellTiter-Glo luminescence, 5 h; series mostly up to 92.4 µM
# Outline: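 CRE-bla HEK293T cells in 10% dialyzed FBS medium were exposed to compounds for 3 h at 37C after 18 h plating. CellTiter-Glo was then added in the same wells, and luminescence was read after 30 min at room temperature.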
# Potency is the fitted concentration of half-maximal effect.
row,Compound,Potency
1,COC(=O)c1ccc(I)cc1S(=O)(=O)NC(=O)Nc1nc(C)nc(OC)n1,inactive
2,CN=C(NC#N)NCCSCc1csc(N=C(N)N)n1,inactive
3,OCCN1CCNCC1,inactive
4,CCN[C@H]1CN(CCCOC)S(=O)(=O)c2sc(S(N)(=O)=O)cc21,inactive
5,Cc1c(C2(c3cc(Br)c(O)c(Br)c3C)OS(=O)(=O)c3ccccc32)cc(Br)c(O)c1Br,52.9 µM (active)
6,O=C(O)c1cc(O)c2ccccc2c1O,inactive
7,Cc1nc2ccc(CN(C)c3ccc(C(=O)N[C@@H](CCC(=O)O)C(=O)O)s3)cc2c(=O)[nH]1,inactive
8,NNC(=O)c1ccncc1,inactive
9,CCCCCCCCCCCCCCOS(=O)(=O)O,inactive
10,CN1C(C)(C)CC(O)CC1(C)C,inactive
11,O=Cc1cc(O)ccc1Br,inactive
12,CC(=O)O[C@]1(C(C)=O)CC[C@H]2[C@@H]3C=C(Cl)C4=CC(=O)CC[C@]4(C)[C@H]3CC[C@@]21C,inactive
13,O=C(COCCOCCOCC(=O)Nc1c(I)cc(I)c(C(=O)O)c1I)Nc1c(I)cc(I)c(C(=O)O)c1I,inactive
14,CC(=O)c1ccc2c(c1)[C@H](NC(=O)c1ccc(F)cc1)[C@@H](O)C(C)(C)O2,inactive
15,CN(C[C@@H](CC[N+]12CCC(C3CCCCC3)(CC1)CC2)c1ccc(Cl)c(Cl)c1)C(=O)c1cc(C(F)(F)F)cc(C(F)(F)F)c1,inactive
16,C[Si](C)O[Si](C)C,inactive
17,C=CCOc1ccccc1OCC(O)CNC(C)C (stereo not drawn),inactive
18,CC(C)CCOC(=O)CC(C)C,inactive
